# Test results published in ChEMBL document CHEMBL3988442, “University of Dundee, Small-Polar-MMV Screening Library” (2021).
# For some assays here: Entries with a potency or affinity are not part of this list.
# How the values were obtained:
# Design in all cases: scale not given: direction of the effect not stated beside the values
# [1] = molecular target: Protein translocase subunit SecA (Escherichia coli (strain K12)) (UniProt P10408); assay: Assay to Identify E. coli SecA ATPase Inhibitors; assay type: functional; settings: 30 µM
# Sequence of Protein translocase subunit SecA (Escherichia coli (strain K12)) (P10408 whole entry): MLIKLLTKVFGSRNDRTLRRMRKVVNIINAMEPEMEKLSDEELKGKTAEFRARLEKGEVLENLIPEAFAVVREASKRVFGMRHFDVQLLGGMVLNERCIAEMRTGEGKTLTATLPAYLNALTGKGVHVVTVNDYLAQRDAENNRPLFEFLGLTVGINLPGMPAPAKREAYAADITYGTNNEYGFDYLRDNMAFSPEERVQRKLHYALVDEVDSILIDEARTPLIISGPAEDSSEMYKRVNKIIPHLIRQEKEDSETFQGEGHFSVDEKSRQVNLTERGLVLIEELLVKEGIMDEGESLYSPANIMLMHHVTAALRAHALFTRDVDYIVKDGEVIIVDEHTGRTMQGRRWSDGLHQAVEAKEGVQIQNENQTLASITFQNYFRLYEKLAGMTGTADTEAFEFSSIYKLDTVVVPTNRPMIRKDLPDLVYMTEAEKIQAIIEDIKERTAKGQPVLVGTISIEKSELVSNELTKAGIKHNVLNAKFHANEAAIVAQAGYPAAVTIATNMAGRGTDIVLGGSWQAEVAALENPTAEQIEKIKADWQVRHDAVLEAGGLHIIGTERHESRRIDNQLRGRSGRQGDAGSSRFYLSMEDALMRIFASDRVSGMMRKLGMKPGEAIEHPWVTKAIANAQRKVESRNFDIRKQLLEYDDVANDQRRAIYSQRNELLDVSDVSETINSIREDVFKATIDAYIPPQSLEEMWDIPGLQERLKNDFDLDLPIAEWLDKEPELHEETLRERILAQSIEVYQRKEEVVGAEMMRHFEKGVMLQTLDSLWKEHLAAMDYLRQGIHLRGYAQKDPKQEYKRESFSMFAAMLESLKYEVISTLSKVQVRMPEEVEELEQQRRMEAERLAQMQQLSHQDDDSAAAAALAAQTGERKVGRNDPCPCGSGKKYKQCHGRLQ
# [2] = molecular target: T1, Ubiquitin-activating enzyme e1, putative (Leishmania donovani (strain BPK282A1)) (UniProt E9BSI1); assay: Leishmania donovani Ubiquitin Activating Enzyme (LdE1); assay type: functional; settings: 30 µM
# T1 sequence (whole entry): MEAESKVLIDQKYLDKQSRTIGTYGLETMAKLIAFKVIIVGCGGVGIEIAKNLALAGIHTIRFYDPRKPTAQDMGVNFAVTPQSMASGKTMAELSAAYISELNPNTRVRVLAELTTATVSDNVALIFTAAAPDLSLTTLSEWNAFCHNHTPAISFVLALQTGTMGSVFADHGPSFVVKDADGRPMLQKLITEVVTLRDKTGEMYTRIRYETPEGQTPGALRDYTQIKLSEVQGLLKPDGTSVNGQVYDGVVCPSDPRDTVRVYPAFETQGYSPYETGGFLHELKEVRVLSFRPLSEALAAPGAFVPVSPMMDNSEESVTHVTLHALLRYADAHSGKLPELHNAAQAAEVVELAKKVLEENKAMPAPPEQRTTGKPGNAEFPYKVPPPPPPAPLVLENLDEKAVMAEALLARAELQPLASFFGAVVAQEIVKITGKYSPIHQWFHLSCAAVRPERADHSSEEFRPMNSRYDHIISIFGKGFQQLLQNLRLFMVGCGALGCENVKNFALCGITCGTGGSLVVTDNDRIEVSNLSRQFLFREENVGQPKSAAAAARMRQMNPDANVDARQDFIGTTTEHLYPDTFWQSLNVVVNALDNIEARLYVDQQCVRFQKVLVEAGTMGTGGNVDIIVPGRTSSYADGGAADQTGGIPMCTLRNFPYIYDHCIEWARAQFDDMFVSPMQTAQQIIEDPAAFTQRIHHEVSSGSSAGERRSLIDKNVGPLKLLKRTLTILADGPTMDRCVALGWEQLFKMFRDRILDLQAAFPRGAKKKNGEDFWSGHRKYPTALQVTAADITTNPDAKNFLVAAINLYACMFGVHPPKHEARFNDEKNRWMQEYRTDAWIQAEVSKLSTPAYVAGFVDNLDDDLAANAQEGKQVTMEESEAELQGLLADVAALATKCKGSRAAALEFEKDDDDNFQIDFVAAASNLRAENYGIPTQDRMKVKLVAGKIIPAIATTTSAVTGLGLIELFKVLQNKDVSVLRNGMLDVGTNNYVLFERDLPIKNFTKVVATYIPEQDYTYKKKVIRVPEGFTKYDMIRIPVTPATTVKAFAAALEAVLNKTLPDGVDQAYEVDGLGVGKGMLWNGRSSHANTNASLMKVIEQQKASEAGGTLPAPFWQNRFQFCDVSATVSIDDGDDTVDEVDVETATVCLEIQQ
# [3] = molecular target: AMP-activated protein kinase, AMPK (Homo sapiens) (UniProt P54646+O43741+P54619+Q9UGJ0+Q9Y478+Q13131+Q9UGI9); assay: AMP-dependent Kinase enzyme assay. An in vitro enzyme assay that detects ADP turnover that is directly proportional to AMPK activity. This uses naive AMPK that is activated during the assay with MK-8722; assay type: functional; settings: 30 µM
# [4] = molecular target: Sialic acid-binding Ig-like lectin 9 (Homo sapiens) (UniProt Q9Y336); assay: Hs-Siglec9 ALPHAscreen SOP 20170721; settings: 10 µM
# Sequence of Sialic acid-binding Ig-like lectin 9 (Homo sapiens) (Q9Y336 whole entry): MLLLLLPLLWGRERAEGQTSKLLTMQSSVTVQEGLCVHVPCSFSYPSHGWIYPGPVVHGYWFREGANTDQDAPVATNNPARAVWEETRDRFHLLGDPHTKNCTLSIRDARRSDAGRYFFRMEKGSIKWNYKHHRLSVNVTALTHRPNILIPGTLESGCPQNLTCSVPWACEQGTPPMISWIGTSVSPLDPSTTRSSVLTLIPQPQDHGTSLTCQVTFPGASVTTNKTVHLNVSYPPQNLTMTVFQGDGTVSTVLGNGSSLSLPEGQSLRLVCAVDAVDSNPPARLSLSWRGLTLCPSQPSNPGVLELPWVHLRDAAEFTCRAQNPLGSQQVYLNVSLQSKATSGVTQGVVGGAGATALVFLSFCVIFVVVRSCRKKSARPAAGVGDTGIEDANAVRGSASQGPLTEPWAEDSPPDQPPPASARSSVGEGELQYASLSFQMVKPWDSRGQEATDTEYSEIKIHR
# Trypanosoma cruzi = assay: Trypanosoma cruzi phosphomannomutase and mannose-1-phosphate guanylyltransferase assay; assay type: functional; settings: 10 µM
# [5] = molecular target: T2, Arginase-2, mitochondrial (Homo sapiens) (UniProt P78540); assay: in vitro enzyme assay to detect the production of urea directly proportional to the activity of Arginase II; assay type: functional; settings: 33.3 µM; note: in the data most compounds retested in dose-response had high values
# T2 sequence (whole entry): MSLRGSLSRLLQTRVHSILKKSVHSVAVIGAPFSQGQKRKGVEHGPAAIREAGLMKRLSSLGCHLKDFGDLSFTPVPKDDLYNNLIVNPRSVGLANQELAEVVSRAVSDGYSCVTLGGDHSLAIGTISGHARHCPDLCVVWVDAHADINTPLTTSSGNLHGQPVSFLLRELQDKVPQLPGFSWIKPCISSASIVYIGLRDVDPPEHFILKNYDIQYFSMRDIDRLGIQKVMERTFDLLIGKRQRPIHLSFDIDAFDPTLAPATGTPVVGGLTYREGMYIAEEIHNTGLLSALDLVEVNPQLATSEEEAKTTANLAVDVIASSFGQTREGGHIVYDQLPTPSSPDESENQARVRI
# [6] = molecular target: T3, Proteasome subunit beta (Trypanosoma cruzi) (UniProt O96673); assay: Trypanosoma cruzi proteasome chymotrypsin-like activity (TcProtChymo) assay.; note: in the data most compounds retested in dose-response had high values; assay type: functional; settings: 9.37 µM
# T3 sequence (whole entry): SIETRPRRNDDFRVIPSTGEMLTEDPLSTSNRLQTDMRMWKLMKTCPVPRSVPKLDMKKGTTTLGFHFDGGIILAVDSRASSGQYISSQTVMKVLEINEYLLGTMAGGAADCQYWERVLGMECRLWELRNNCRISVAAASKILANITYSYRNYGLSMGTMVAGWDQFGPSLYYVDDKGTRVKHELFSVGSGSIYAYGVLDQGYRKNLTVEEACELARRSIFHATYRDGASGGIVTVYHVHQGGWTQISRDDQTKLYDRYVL
# Homo sapiens = species: Homo sapiens; assay: To identify inhibition of the IFN signalling (Jak-Stat) pathway via expression of an eGFP reporter gene under the control of an IFN-stimulated response element (ISRE) containing MxA promoter.; assay type: functional; settings: 30 µM
# [7] = molecular target: T4, Tyrosyl-tRNA synthetase, putative (Trypanosoma cruzi (strain CL Brener)) (UniProt Q4DSP6); assay: Trypanosoma cruzi tyrosyl tRNA synthetase (TcYRS) _High Tyrosine SOP; assay type: functional; settings: 30 µM; note: in the data most compounds retested in dose-response had high values
# T4 sequence (whole entry): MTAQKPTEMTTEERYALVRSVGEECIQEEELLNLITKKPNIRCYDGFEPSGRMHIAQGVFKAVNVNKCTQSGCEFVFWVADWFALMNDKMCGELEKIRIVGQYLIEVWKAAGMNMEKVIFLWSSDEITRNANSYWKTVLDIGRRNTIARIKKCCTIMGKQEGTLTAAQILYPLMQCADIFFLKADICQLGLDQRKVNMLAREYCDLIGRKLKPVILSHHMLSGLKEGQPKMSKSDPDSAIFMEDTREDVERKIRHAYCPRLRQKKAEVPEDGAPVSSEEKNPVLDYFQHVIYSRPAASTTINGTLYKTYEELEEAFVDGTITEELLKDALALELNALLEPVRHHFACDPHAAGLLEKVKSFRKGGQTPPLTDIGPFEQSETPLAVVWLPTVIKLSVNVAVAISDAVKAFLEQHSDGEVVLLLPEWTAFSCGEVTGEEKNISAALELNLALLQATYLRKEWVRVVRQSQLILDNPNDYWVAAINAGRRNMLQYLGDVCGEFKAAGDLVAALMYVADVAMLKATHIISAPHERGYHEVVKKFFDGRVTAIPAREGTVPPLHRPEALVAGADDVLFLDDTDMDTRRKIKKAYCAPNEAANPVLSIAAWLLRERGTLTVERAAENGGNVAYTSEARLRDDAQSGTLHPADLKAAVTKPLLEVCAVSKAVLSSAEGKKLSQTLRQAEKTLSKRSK
# [8] = molecular target: T4, Tyrosyl-tRNA synthetase, putative (Trypanosoma cruzi (strain CL Brener)); assay: Trypanosoma cruzi tyrosyl tRNA synthetase (TcYRS) SOP; assay type: functional; settings: 30 µM
# [9] = molecular target: Chromo domain-containing protein 1 (Saccharomyces cerevisiae (strain ATCC 204508 / S288c) (Baker's yeast)) (UniProt P32657); assay: ScCHD-1 Enzyme Inhibition Assay; assay type: functional; settings: 30 µM; note: in the data most compounds retested in dose-response had high values
# Sequence of Chromo domain-containing protein 1 (Saccharomyces cerevisiae (strain ATCC 204508 / S288c) (Baker's yeast)) (P32657 whole entry, the tested form may be a part): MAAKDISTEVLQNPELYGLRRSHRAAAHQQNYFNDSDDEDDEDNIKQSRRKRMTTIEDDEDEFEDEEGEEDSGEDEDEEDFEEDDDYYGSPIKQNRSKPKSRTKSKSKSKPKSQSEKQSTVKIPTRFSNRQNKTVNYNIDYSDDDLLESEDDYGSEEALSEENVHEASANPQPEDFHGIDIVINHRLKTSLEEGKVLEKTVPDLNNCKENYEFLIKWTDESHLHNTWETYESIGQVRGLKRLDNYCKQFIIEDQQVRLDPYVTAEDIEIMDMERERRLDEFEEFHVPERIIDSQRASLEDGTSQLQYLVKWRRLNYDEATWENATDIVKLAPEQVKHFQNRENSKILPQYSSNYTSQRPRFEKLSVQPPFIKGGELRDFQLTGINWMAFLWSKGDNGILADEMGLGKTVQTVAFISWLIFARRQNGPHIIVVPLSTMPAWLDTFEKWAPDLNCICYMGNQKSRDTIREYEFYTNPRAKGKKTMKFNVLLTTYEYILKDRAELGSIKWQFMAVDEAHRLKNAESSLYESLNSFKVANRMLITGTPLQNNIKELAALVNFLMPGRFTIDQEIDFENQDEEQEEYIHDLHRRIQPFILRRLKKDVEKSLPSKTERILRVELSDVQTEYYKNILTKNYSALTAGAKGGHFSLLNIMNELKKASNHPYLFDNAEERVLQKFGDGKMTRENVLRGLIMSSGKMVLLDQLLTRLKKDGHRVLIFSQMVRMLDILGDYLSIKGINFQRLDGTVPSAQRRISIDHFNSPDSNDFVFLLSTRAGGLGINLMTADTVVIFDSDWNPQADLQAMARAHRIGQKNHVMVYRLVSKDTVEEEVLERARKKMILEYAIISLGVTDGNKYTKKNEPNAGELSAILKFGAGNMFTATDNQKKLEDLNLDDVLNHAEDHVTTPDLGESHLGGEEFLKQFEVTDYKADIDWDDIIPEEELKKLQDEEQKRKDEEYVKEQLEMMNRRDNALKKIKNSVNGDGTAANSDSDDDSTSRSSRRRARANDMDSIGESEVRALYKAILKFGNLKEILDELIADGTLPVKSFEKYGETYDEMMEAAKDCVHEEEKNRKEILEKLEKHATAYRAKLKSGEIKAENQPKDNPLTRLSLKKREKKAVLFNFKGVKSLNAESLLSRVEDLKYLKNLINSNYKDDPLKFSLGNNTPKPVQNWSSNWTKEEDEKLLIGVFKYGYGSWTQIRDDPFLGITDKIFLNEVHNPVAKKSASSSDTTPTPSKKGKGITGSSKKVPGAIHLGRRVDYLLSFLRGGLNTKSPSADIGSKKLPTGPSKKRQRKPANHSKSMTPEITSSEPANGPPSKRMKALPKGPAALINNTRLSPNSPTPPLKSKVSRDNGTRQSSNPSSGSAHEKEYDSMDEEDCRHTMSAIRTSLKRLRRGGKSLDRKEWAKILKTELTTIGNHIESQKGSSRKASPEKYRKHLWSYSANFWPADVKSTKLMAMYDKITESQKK
structure (smiles),measurement,setting,value
CCN(CC)C(=O)Cn1ccc2cc(NC(=O)C3CCCO3)ccc21 (stereo not given),Percent Effect,[1],-3.96%
same,Percent Effect,[2],26.3%
same,Percent Effect,[3],-13.9%
same,Percent Effect,[4],1.14%
same,Percent Effect,Trypanosoma cruzi,6.39%
same,Percent Effect,[5],-1.53%
same,Percent Effect,[6],16.5%
same,Percent Effect,Homo sapiens,2.47%
same,Percent Effect,[7],6.37%
same,Percent Effect,[8],17.1%
same,Percent Effect,[9],-14.2%
CCOCC(O)CN1CCN(C(=O)c2ccnc(N(C)C)c2)CC1 (stereo not given),Percent Effect,[1],-2.11%
same,Percent Effect,[2],2.7%
same,Percent Effect,[3],-5.93%
same,Percent Effect,[4],13.5%
same,Percent Effect,Trypanosoma cruzi,5.99%
same,Percent Effect,[5],1.43%
same,Percent Effect,[6],0%
same,Percent Effect,Homo sapiens,-4.49%
same,Percent Effect,[7],1.59%
same,Percent Effect,[8],7.32%
same,Percent Effect,[9],-3.55%
Cc1nc(C2CCCN2CC(=O)NCCOc2ccccc2)no1 (stereo not given),Percent Effect,[1],-3.91%
same,Percent Effect,[2],5.26%
same,Percent Effect,[3],-1.52%
same,Percent Effect,[4],4.39%
same,Percent Effect,Trypanosoma cruzi,3.38%
same,Percent Effect,[5],-0.383%
same,Percent Effect,[6],12.7%
same,Percent Effect,Homo sapiens,-2.83%
same,Percent Effect,[7],0.49%
same,Percent Effect,[8],7.32%
same,Percent Effect,[9],-12.7%
NCCn1nc(C2CCN(Cc3ccc(Cl)c(Cl)c3)C2)c2nccnc21 (stereo not given),Percent Effect,[1],-3.22%
same,Percent Effect,[2],-14.9%
same,Percent Effect,[3],7.43%
same,Percent Effect,[4],0.383%
same,Percent Effect,Trypanosoma cruzi,2.37%
same,Percent Effect,[5],-4.41%
same,Percent Effect,[6],8.74%
same,Percent Effect,Homo sapiens,7.68%
same,Percent Effect,[7],1.07%
same,Percent Effect,[8],-1.3%
same,Percent Effect,[9],-23.3%
CCOc1cccc2c1OCC(C(=O)NS(=O)(=O)c1ccc(C)s1)=C2,Percent Effect,[1],-4.93%
same,Percent Effect,[2],-8.11%
same,Percent Effect,[3],-7.07%
same,Percent Effect,[4],7.91%
same,Percent Effect,Trypanosoma cruzi,-1.98%
same,Percent Effect,[5],4.01%
same,Percent Effect,[6],9.01%
same,Percent Effect,Homo sapiens,5.57%
same,Percent Effect,[7],-9.36%
same,Percent Effect,[8],-18.5%
same,Percent Effect,[9],-1.03%
O=C(CN1CCCC1Cn1cncn1)Nc1cccnc1 (stereo not given),Percent Effect,[1],-3.94%
same,Percent Effect,[2],9.72%
same,Percent Effect,[3],-1.95%
same,Percent Effect,[4],0.616%
same,Percent Effect,Trypanosoma cruzi,-1.26%
same,Percent Effect,[5],4.86%
same,Percent Effect,[6],16%
same,Percent Effect,Homo sapiens,-11.7%
same,Percent Effect,[7],5.26%
same,Percent Effect,[8],10.3%
same,Percent Effect,[9],-1.86%
COc1ccc(CNCC(C)Oc2ccccn2)cc1Br (stereo not given),Percent Effect,[1],0.219%
same,Percent Effect,[2],17.3%
same,Percent Effect,[3],-6.72%
same,Percent Effect,[4],0.831%
same,Percent Effect,Trypanosoma cruzi,5.3%
same,Percent Effect,[5],-4.75%
same,Percent Effect,[6],9.8%
same,Percent Effect,Homo sapiens,3.97%
same,Percent Effect,[7],11.6%
same,Percent Effect,[8],12.8%
same,Percent Effect,[9],-11.9%
Cc1oc(C(=O)O)cc1S(=O)(=O)Nc1ccc(Cl)c(F)c1,Percent Effect,[1],-4.46%
same,Percent Effect,[2],0%
same,Percent Effect,[3],1.91%
same,Percent Effect,[4],3.7%
same,Percent Effect,Trypanosoma cruzi,-5.24%
same,Percent Effect,[5],2.85%
same,Percent Effect,[6],-2.2%
same,Percent Effect,Homo sapiens,27.1%
same,Percent Effect,[7],-2.91%
same,Percent Effect,[8],-4.88%
same,Percent Effect,[9],-4.31%
Cc1nc(C2CCCN2Cc2nnc(C3CC3)o2)no1 (stereo not given),Percent Effect,[1],-2%
same,Percent Effect,[2],2.7%
same,Percent Effect,[3],4.19%
same,Percent Effect,[4],3.15%
same,Percent Effect,Trypanosoma cruzi,-1.21%
same,Percent Effect,[5],-0.554%
same,Percent Effect,[6],17.2%
same,Percent Effect,Homo sapiens,16.6%
same,Percent Effect,[7],9.9%
same,Percent Effect,[8],18.3%
same,Percent Effect,[9],-3.91%
CNC(=O)[C@H]1C[C@H]2OCC[C@H]2N(Cc2cccc3ccccc23)C1,Percent Effect,[1],-2.27%
same,Percent Effect,[2],10.4%
same,Percent Effect,[3],2.57%
same,Percent Effect,[4],2.56%
same,Percent Effect,Trypanosoma cruzi,-0.296%
same,Percent Effect,[5],-3.23%
same,Percent Effect,[6],8.01%
same,Percent Effect,Homo sapiens,-0.999%
same,Percent Effect,[7],3.17%
same,Percent Effect,[8],8.97%
same,Percent Effect,[9],-9.11%
